# Laboratory results published in PubChem BioAssay (NCATS).
# Inconclusive results are not listed. A call without a number means that no potency is given here. Values without a mark were called inactive. Calls of active or inactive are those of the source. The call rests on the fitted dose curve; in most records, active means well fitted curve in either direction with a large enough effect (not every such curve was filed as active); inconclusive means small, poorly fitted or top-dose-only effect, or another doubt; inactive means flat fitted curve, though single readings scatter.
# Target: Mitogen-activated protein kinase 10 (Mus musculus) (UniProt Q61831)
# Test: JNK3 AlphaScreen Assay (AID 530);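 further: kinase came from lysate of stimulated human HepG2 cells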
# Details: JNK3 lysate, c-Jun phosphorylation; series mostly up to 57.1 µM
# Text: NIH Chemical Genomics Center [NCGC]
# NIH Molecular Libraries Screening Centers Network [MLSCN]
# The c-jun N-terminal kinase (JNK) family are serine/threonine protein kinases that phosphorylate c-jun, a component of the transcription factor […] (AP-1). JNK kinases are members of the mitogen-activated protein kinase family including the extracellular regulated kinases and p38 kinases. Three JNK genes (JNK 1, 2, and 3) have been identified in humans so far. JNK1 and JNK2 have a broad distribution and JNK3 is primarily found in neuronal tissues and cardiac myocytes.
# JNK3 has been under consideration as a target for the treatment of neurodegenerative disorders. […] JNK pathway is also involved in pathological process in a mouse model of Parkinson's disease (Xia et al., 2001).
# Given these potential tissue distributions and links to neuroprotection, JNK3 inhibitors should provide useful investigational tools to study the role of this kinase in several diseases including, arthritis, stroke, myocardial infarction, ischemic injury and Parkinson's disease.
# A homogeneous AlphaScreen is developed to measure the activity of JNK3. AlphaScreen is a two bead-based proximity-dependent chemical energy transfer luminescent assay platform. The phosphorylation of a biotinylated c-jun substrate by JNK3 can be detected with an antibody raised against phosphorylated c-jun. This process brings streptavidin donor beads and Protein-A acceptor beads to within a proximity range of <200 nm, and subsequently lead a chemical luminescent reaction upon exciting donor beads with 680 nm laser excitation light. Inhibition of JNK3 activity by small molecules and subsequent decrease in the antibody binding to biotinylated c-jun could attenuate or abolish this chemical luminescent reaction.
# Yang DD, Kuan CY, Whitmarsh AJ, Rincon M, Zheng TS, Davis RJ, Rakic P and Flavell RA (1997) Absence of excitotoxicity-induced apoptosis in the hippocampus of mice lacking the Jnk3 gene. Nature 389:865-870. [PMID: 9349820]
# Herdegen T, Claret FX, Kallunki T, Martin-Villalba A, Winter C, Hunter T, and Karin M (1998) Lasting N-terminal phosphorylation of c-Jun and activation of c-Jun N-terminal kinases after neuronal injury. J.Neurosci. 18:5124-5135. [PMID: 9651196]
# Xia XG, Harding T, Weller M, Bieneman A, Uney JB and Schulz JB (2001) Gene transfer of the JNK interacting protein-1 protects dopaminergic neurons in the MPTP model of Parkinson's disease. Proc.Natl.Acad.Sci.U.S.A. 98:10433-10438.
# NCGC Assay Protocol Summary:
# GST-cJun (1-79) (Stratagene, La Jolla CA, #205145) was biotnylated by PerkinElmer (PerkinElmer-BioSignalInc. Montreal, Canada) and was detectable by the streptavidin Donor beads. Anti-(phospho)cJun (Ser73) antibody was from UpState (Charlottesvilles, VA, #06-659). JNK3-containing lysates were generated from HepG2 cells and pre-activated by interleukin1-beta and tumor necrosis factor alpha. All reagents were stored at -20 C before using. Phosphorylated biotinylated-GST-cJun was recognized by Anti-(phospho)cJun (Ser73) antibody and this process brings acceptor and donor beads together. Therefore JNK3 phosphorylation of cJun can be measured by Alpha reading by EnVision (PerkinElmer, Boston, MA).
# The composition of kinase buffer was (in mM) 20 tris- HCl (pH 7.6) 10 MgCl2, 1 DTT, and 0.1 Na3VO4 and 0.01% Tween-20. Beads were diluted in detection buffer containing (in mM) 20 tris-HCl (pH 7.7), 20 NaCl and 80 EDTA and 0.3% BSA. The assay was performed at room temperature. All compounds were screened as titrations from 0.6 nM to 46 uM final concentration. The assay was performed in 1536-well format (white solid bottom and untreated) as follows:
# Sequence,Parameter,Value,Description
# 1,Reagent,3 uL,Biotin-GST-cJun, Anti-(phospho)cJun and pre-activated JNK3-containing lysates
# 2,Compound,23 nL,Final concentration was 0.6nM to 46uM
# 3,Time,15 minutes,Room Temperature
# 4,Reagent,1 uL,ATP final concentration 10uM
# 6,Reagent,0.5 uL,2ng/well bead mixture
# […]
Compound,Potency,"activity change, negative = inhibition"
Nc1ncnc2c1ncn2[C@@H]1O[C@@H](COP(=O)(O)OP(=O)(O)OP(=O)(O)OP(=O)(O)OC[C@@H]2O[C@@H](n3cnc4c(N)ncnc43)[C@@H](O)[C@H]2O)[C@H](O)[C@@H]1O,inactive,–
CC(C)C[C@@H](CC(=O)N[C@@H](CCC(=O)O)CC(=O)O)NC(=O)[C@@H]1CCCC[C@H]1NC(=O)C[C@@H](NC(=O)C[C@H](CO)NC(=O)[C@@H]1CCCC[C@H]1N)C(C)C,inactive,–
COC(=O)C1(Cc2ccccc2)C=C2C(=C(C(C)C)C(=O)C2C)CN1 (stereo not given),inactive,–
COc1cc2nc3c(c([Si](C)(C)C(C)(C)C)c2cc1OC)Cn1c-3cccc1=O,inactive,–
O=c1cc(-c2ccccc2O)oc2cc(O)cc(O)c12,inactive,–
O=C(NCc1ccccc1)[C@@H]1C[C@H]1[C@@H](NP(=O)(c1ccccc1)c1ccccc1)c1ccccc1,inactive,–
CCCC[C@@H]1C[C@H]1C(NC(=O)Cc1ccccc1)c1ccc(Cl)cc1 (stereo not given in full),inactive,–
COC(=O)[C@H]1C[C@@H]1[C@H](NC(=O)c1cc(C)nn1C)c1ccccc1,inactive,–
COC(=O)[C@@]1(Cc2ccc(F)cc2)[C@H]2c3cc(C(=O)N(C)C)n(Cc4ccc(C(F)(F)F)nc4)c3C[C@H]2CN1C(=O)c1ccccc1,inactive,–
C=CC(=O)OCC(CO)(COC(=O)C=C)COC(=O)C=C,inactive,–
COC(=O)[C@@]1(Cc2ccc(OC)cc2)[C@@H]2[C@@H](CC(=O)[C@H]2CC(=O)C(=O)N2CCCC2)CN1C(=O)c1ccccc1,inactive,–
OCc1ccncc1.OCc1ccncc1.[Cl][Pt]([Cl])([Cl])[Cl],–,0.578% [at 11.4 µM]
CC(=O)[C@@]1(O)CC[C@@H]2[C@@H]3CCC4=CC(=O)CC[C@@]4(C)[C@H]3CC[C@]21C,inactive,–
CCC/C=C(\CCC)C(NC(=O)Oc1ccc(F)cc1)c1ccc(C(=O)OC)cc1 (stereo not given),inactive,–
CCCCCC1=C2CNC(Cc3ccccc3)(C(=O)OC)C=C2C(C)C1=O (stereo not given),inactive,–
C=C(CO)[C@H]1Cc2c(ccc3c2O[C@H]2COc4cc(OC)c(OC)cc4[C@@H]2C3=O)O1,inactive,–
COC(=O)[C@@H]1C[C@H]1[C@@H](NS(=O)(=O)c1ccc(-c2ccccc2)cc1)c1ccccc1,inactive,–
C[C@H](N)C1CCC(C(=O)Nc2ccncc2)CC1 (stereo not given in full),inactive,–
COC(=O)[C@@]1(Cc2ccccc2)[C@H]2c3cc(C(=O)N4CCCC4)n(Cc4ccsc4Br)c3C[C@H]2CN1C(=O)c1ccccc1,inactive,–
CCCC/C=C/C(NC(=O)c1ccco1)c1ccccc1 (stereo not given),inactive,–

Compound,Potency,"activity change, negative = inhibition"
CC(C)C[C@@H](CC(=O)N[C@@H](CCC(=O)O)CC(=O)O)NC(=O)[C@@H]1CCCC[C@H]1NC(=O)C[C@@H](NC(=O)C[C@H](Cc1ccccc1)NC(=O)[C@@H]1CCCC[C@H]1N)C(C)C,inactive,–
CC(=O)O[C@@H]1C[C@]2(C)[C@H](C[C@@H](O)[C@H]3[C@@]4(C)CC[C@@H](O)[C@@H](C)[C@@H]4CC[C@@]32C)/C1=C(\CCC=C(C)C)C(=O)O,inactive,–
O=C(NCc1nc2ccccc2[nH]1)[C@H]1C[C@@H]1[C@H](NP(=O)(c1ccccc1)c1ccccc1)c1ccccc1,inactive,–
CCCC[C@@H]1C[C@H]1C(NC(=O)Cc1ccccc1)c1ccc(-c2ccccc2)cc1 (stereo not given in full),inactive,–
COC(=O)[C@@H](NC(=O)c1cc(-c2ccccc2)nc2ccccc12)c1ccccc1,inactive,–
CCCC[C@@H]1C[C@H]1C(NC(=O)c1ccc(C(F)(F)F)cc1)c1ccc(C(=O)OC)cc1 (stereo not given in full),inactive,–
COC(=O)[C@@]1(Cc2ccc(F)cc2)[C@H]2c3cc(C(=O)N4CCCC4)n(CCc4ccc(OC)c(Br)c4)c3C[C@H]2CN1C(=O)c1ccccc1,inactive,–
CC(C)[C@@H](CC(=O)N[C@@H]1CCNC[C@H]1C(=O)N[C@H](CC(=O)N[C@@H](CCC(=O)O)CC(=O)O)Cc1ccccc1)NC(=O)C[C@H](CO)NC(=O)[C@@H]1CCCC[C@H]1N,inactive,–
NC(=O)/C(=C\c1ccncc1)c1cccc2ccccc12,–,1.18% [at 11.4 µM]
Nc1ncnc2c1ncn2[C@@H]1O[C@@H](CO)[C@H](O)[C@@H]1O,inactive,–
O=C1C[C@H](c2ccccc2)Oc2cc(O)cc(O)c21,inactive,–
COC(=O)[C@@]1(Cc2ccc(F)cc2)[C@H]2c3cc(C(=O)N(C)C)n(C)c3C[C@H]2CN1C(=O)c1ccccc1,inactive,–
Oc1cc(O)cc(/C=C\c2ccc(O)c(O)c2)c1,inactive,–
NCCC[C@@H](CC(=O)N[C@@H]1CCNC[C@H]1C(=O)N[C@H](CC(=O)N[C@@H](CCC(=O)O)CC(=O)O)Cc1c[nH]c2ccccc12)NC(=O)C[C@H](CO)NC(=O)[C@@H]1CCCC[C@H]1N,inactive,–
COC(=O)[C@@]1(Cc2ccccc2)[C@H]2c3cc(C(=O)N4CCCC4)n(Cc4ccc(S(C)(=O)=O)cc4)c3C[C@H]2CN1C(=O)c1ccccc1,inactive,–
COC(=O)[C@H]1C[C@@H]1[C@H](NC(=O)c1cnccn1)c1ccccc1,inactive,–
CC1=C(C(=O)OCc2ccccc2)C(c2ccc(Cl)cc2)NC(=O)N1CCCCCC(=O)O (stereo not given),inactive,–
COC(=O)[C@@]1(Cc2ccc(F)cc2)[C@H]2c3cc(C(=O)N4CCCC4)n(Cc4ccc(Cl)c(C(F)(F)F)c4)c3C[C@H]2CN1C(=O)c1ccccc1,inactive,–
C[C@@H]1C(=O)O[C@@H]2C[C@@]34[C@H]5C[C@@H](C(C)(C)C)[C@@]36[C@@H](OC(=O)[C@@H]6O)O[C@]4(C(=O)O5)[C@@]12O,inactive,–
COC(=O)[C@@]1(Cc2ccc(OC)cc2)[C@H]2c3cc(C(=O)N4CCCC4)n(Cc4cc(F)cc5c4OCOC5)c3C[C@H]2CN1C(=O)c1ccccc1,inactive,–
